Laboratory results: publication PMC4336329 (PLoS ONE, 2015)
Hit rate of the full screen: of about 310,000 compounds, about 14,000 (4.5%) showed an effect of 50% or more. The effect is printed as a negative number. The sample holds strong results, similar compounds and a random draw of the others, so the mix is not that of the screen.

Each compound was assayed against human ether-à-go-go-related gene (hERG) potassium channel (human, UniProt Q12809) (assay: primary screen, population patch clamp on CHO cells stably expressing hERG; higher = less effect of the substance).
human ether-à-go-go-related gene (hERG) potassium channel, sequence (Q12809 whole entry, looked up): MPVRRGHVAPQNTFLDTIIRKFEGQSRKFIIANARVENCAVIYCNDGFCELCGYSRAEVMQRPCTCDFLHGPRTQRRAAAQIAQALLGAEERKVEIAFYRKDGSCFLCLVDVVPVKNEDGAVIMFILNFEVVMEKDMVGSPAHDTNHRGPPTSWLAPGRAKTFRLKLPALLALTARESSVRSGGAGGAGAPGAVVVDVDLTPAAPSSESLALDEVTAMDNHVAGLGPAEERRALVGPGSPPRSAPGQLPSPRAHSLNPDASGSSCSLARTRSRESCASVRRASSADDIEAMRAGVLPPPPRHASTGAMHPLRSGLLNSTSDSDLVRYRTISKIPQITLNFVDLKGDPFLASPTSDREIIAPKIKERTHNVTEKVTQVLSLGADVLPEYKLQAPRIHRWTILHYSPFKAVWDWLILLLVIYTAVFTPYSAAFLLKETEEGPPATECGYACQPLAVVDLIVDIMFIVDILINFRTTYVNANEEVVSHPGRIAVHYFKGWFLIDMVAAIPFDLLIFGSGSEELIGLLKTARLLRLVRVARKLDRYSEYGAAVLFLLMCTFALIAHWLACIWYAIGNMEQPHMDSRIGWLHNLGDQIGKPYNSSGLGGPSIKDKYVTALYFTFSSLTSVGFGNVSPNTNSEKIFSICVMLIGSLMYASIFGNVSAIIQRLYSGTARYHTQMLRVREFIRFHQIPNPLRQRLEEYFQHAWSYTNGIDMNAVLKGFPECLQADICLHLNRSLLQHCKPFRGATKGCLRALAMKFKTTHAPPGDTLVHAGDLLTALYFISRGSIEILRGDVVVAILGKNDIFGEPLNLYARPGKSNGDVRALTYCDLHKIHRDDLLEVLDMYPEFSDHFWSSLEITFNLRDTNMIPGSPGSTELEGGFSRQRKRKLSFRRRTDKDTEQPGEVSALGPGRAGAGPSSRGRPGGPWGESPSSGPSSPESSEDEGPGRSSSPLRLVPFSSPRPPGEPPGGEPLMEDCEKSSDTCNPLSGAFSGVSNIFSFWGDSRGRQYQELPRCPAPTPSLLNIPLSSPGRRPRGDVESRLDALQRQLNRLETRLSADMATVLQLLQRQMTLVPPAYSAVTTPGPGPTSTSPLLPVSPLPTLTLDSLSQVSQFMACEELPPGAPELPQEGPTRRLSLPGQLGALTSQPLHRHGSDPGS
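Further: peak tail current of the secondary pulse compared with the same well before compound.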

| Compound | hERG current change (%, negative = inhibition) at 10uM [%] |
| --- | --- |
| COc1ccccc1C1CCN(Cc2ccc3ccccc3c2)CC1 | -75 |
| COc1ccc(C(=O)N2CCN(C(=O)c3cc(OC)c(OC)c(OC)c3)CC2)cc1 | -17.4 |
| COc1cccc(NC(=S)N(CCCN2CCOCC2)C(C)c2cc3ccccc3o2)c1 (stereo not shown) | -44 |
| CCn1c(C(=O)NCc2cccnc2)cc2sc(Cl)cc21 | -57.2 |
| Cc1cccc(OCC(=O)N2CCC3(CC2)CC(=O)c2ccccc2O3)c1 | -54.7 |
| COc1ccc(-n2ncc3c2CC(C)(C)CC3NC(=O)c2ocnc2C)cc1 (stereo not shown) | -53.5 |
| Nc1cc2c(cc1[N+](=O)[O-])OCCOCCOCCO2 | 0.413 |
| Cc1ccc2[nH]c3c(N4CCN(Cc5ccccc5)CC4)ncnc3c2c1 | -72.3 |
| O=C(CCN1CCOCC1)N1CCc2c([nH]c3ccccc23)C1c1cccc(Cl)c1 (stereo not shown) | -70.5 |
| CCOC(=O)N1CCC(N2CCN(Cc3ccccc3)C(CCO)C2)CC1 (stereo not shown) | -9.9 |
| Cc1ccc(OC(=O)c2ccc(S(=O)(=O)N(C)C)cc2)c(-n2nc3ccccc3n2)c1 | 3.83 |
| O=c1[nH]c(=O)n(-c2ccccc2F)c(O)c1C=NCCC1=CCCCC1 | 25.6 |
| Cc1ccc2nc(-c3cccnc3)cc(C(=O)N3CCN(c4ccc([N+](=O)[O-])cc4)CC3)c2c1 | -68.2 |
| CC1=CCC2C(=O)N(CCc3c[nH]c4ccccc34)C(=O)C2C1 (stereo not shown) | -9.31 |
| Cc1nc2ccccc2c(=O)n1C1CCCCCC1 | -7.64 |
| O=C(c1cnn2ccccc12)N(Cc1ccco1)C1CCCC1 | 4.7 |
| CN(Cc1ccccc1)C(=O)c1ccc(NC(=O)Cc2cccc(NC(=O)C3CCN(C(=O)C4CCCCC4)CC3)c2)cc1 | 8.47 |
| O=C(c1cc2ccccc2oc1=O)N(Cc1ccco1)Cc1cccs1 | -58.3 |
| NC(C(=O)O)c1cc(=O)[nH]o1 (stereo not shown) | 13.4 |
| Cn1c(SCC(=O)N2CCN(c3ccccc3)CC2)nnc1-c1ccccc1 | -11.2 |
| CCC(=O)N(c1nnc(SCC(=O)NN2C(=O)NC3(CCC(C)CC3)C2=O)s1)C1CC1 (stereo not shown) | -5.47 |
| Cl.OC(COCC1COc2ccccc2O1)CN1CCN(c2ccccc2F)CC1 (stereo not shown) | -58.9 |

| Compound | hERG current change (%, negative = inhibition) at 10uM [%] |
| --- | --- |
| COc1ccc(/C=N/n2c(-c3n[nH]c4c3CCC4)n[nH]c2=S)c(OC)c1OC | 20.7 |
| CCN1CCCc2cc(CN(CCN3CCOCC3)C(=S)Nc3ccc(C)cc3)ccc21 | -8.41 |
| Cc1ccc2c(c1)C1CN(C)CCC1N2C(=O)COc1ccc(N(C)C(=O)C(C)(C)C)cc1 (stereo not shown) | -9.48 |
| CC1CCc2nc(NC(=O)CN3CCN(Cc4ccc5c(c4)OCO5)CC3)sc2C1 (stereo not shown) | -66.7 |
| CC1CN(C(=O)CCC(=O)NCCCN2CCN(Cc3ccccc3)CC2)c2cc(Cl)ccc2O1 (stereo not shown) | -76.1 |
| C/C(=N\NC(=O)c1cccc(S(=O)(=O)N2CCOCC2)c1)c1ccc(C#N)cc1 | -52.6 |
| O=C(NC1C2CC3CC(C2)CC1C3)c1ccc(N2CCNCC2)c([N+](=O)[O-])c1 (stereo not shown) | -18 |
| CC(C)CNC(C(=O)Nc1ccc([N+](=O)[O-])cc1Br)c1ccccc1.O=C(O)C(=O)O (stereo not shown) | -9.16 |
| CC1CCCCN1S(=O)(=O)c1ccc(NC(=O)c2cccs2)cc1 (stereo not shown) | -11.3 |
| CN(C)CC1CCCCC1OC(=O)c1ccc(Cl)cc1 (stereo not shown) | -28.5 |
| Brc1ccc(CN2CCSCC2)cc1 | -65.1 |
| Cc1cc(=O)oc(C)c1C(=O)Nc1ccc2nsnc2c1 | 9.45 |
| C=CCN(c1ccccc1)S(=O)(=O)c1cc(C(=O)NC2=NCCS2)ccc1Cl | 63.3 |
| CCc1ccc(OCC(=O)Nc2nnc(-c3ccco3)s2)cc1 | 11.5 |
| O=C1Nc2ccc(C(F)(F)F)cc2N2CCCC12 (stereo not shown) | -1.52 |
| O=C(c1cc(-c2ccccc2)nc2ccccc12)N1N=C(C(F)F)CC1(O)C(F)F (stereo not shown) | -13.2 |
| CCOc1ccc(-n2c(CC)nc3ccccc3c2=O)cc1 | 1.33 |
| CC(=O)c1ccc(S(=O)(=O)N2CCN(C(=O)CSc3ccc(F)cc3)CC2)cc1 | 11.7 |
| COc1cccc(CN2CC(C(=O)NCc3ccc(C)c(F)c3)CCC2=O)c1 (stereo not shown) | -40.8 |
| Cc1cc(Br)ccc1NS(=O)(=O)c1c(C)[nH]c(=O)[nH]c1=O | 11.6 |
| Cc1ccc(SCc2cc(=O)[nH]c(N3CCCCC3)n2)cc1 | -8.62 |
| O=C(Cc1ccc(Br)cc1)N1CCN(C(=O)c2ccco2)CC1 | -32.3 |

| Compound | hERG current change (%, negative = inhibition) at 10uM [%] |
| --- | --- |
| CCCC(C)NC(=O)CN1C(=O)c2cccc3cccc1c23 (stereo not shown) | 1.42 |
| COc1ccc(CC(NC(C)=O)C(=O)NC2CCN(C(=O)Nc3ccccc3Cl)CC2)cc1OC (stereo not shown) | 12.7 |
| COc1ccc(CCNC(=O)C(=O)NCC2OCCN2S(=O)(=O)c2ccc(OC)cc2)cc1 (stereo not shown) | -47.3 |
| C/C(N)=C(/C#N)C(=O)COC(=O)C1CCC(C(C)(C)C)CC1 (stereo not shown) | -7.3 |
| COc1ccc(S(=O)(=O)N2CCN(CC(=O)Nc3cccc(OC)c3)CC2)cc1 | -31.4 |
| Cc1ccc(Cn2c(=N)c(C(=O)NCc3ccco3)cc3c(=O)n4ccccc4nc32)cc1 | -79.8 |
| CCc1c(C)nc2c(OC)cccc2c1Cl | -2.25 |
| CCCCNC(=O)[C@H]1N2C(=O)c3c(ccc(OC)c3OC)C2SC1(C)C (stereo partly shown) | 12.8 |
| O=C(CCN=C1NS(=O)(=O)c2ccccc21)OCC(=O)c1ccc(F)cc1 | -3.17 |
| Cc1ccc2nc(N(CCCN(C)C)C(=O)CN3C(=O)c4ccccc4C3=O)sc2c1.Cl | -47.5 |
| CN(C(=O)CSc1nnc(-c2ccc(Cl)cc2)n1CC1CCCO1)C1CCS(=O)(=O)C1 (stereo not shown) | -0.671 |
| NS(=O)(=O)c1ccc(CCNC(=O)/C=C/c2cccc([N+](=O)[O-])c2)cc1 | -13.7 |
| Cc1ccc(-n2nnnc2SCC(=O)c2c(N)n(CC(C)C)c(=O)n(C)c2=O)cc1 | -69.1 |
| O=C(OCC(=O)N1CCN(c2ccccc2)CC1)c1cc(Br)ccc1Cl | -25.3 |
| COC(=O)c1ccc(C(=O)OC)c(NC(=O)CN2CCN(c3ccc(OC)cc3)CC2)c1 | 11.5 |
| Cc1cccc(NC(=O)CN2CCN(C(=O)CNC(=O)Cc3cccc4ccccc34)CC2)c1C | -57.4 |
| O=S(=O)(c1ccccc1)N(CC(O)Cn1c2ccccc2c2ccccc21)c1ccccc1 (stereo not shown) | 14.9 |
| O=C1C=C(c2cccc(Cl)c2)C[C@@H](c2ccc(Cl)cc2)C1 | 24.4 |
| Cc1ccc(N2C(=O)CC(=O)NC2=O)cc1 | -16.9 |
| Cc1ccsc1-c1nc(CSCC(=O)N2CCN(c3ccccc3)CC2)c(C)o1 | -21.1 |
| Cc1ccc2cccc(S(=O)(=O)NC3CCS(=O)(=O)C3)c2n1 (stereo not shown) | -7.02 |
| COc1ccc(C(=O)COC(=O)CCCC(=O)NC2CCCCC2)cc1 | 2.77 |

| Compound | hERG current change (%, negative = inhibition) at 10uM [%] |
| --- | --- |
| CCOC(=O)C1(Cc2cccc(F)c2)CCN(Cc2cnc(C)s2)CC1 | -2.73 |
| COc1nnc(-c2ccc(N3CCOCC3)c(NC(=O)c3ccco3)c2)c2ccccc12 | -70 |
| CNc1nccc(-c2ccc(F)cc2)c1C#N | 6.25 |
| COc1cccc(C(=O)NNC(=O)c2ccc3ccccc3c2O)c1 | 7.66 |
| N#Cc1c(-c2ccccc2)ccn(Cc2cccc(Cl)c2)c1=O | 8.43 |
| c1ccc(-n2c(Sc3cnccn3)nnc2-c2cccs2)cc1 | -33.3 |
| Cc1ccc(NC(=S)N(CCCN2CCOCC2)Cc2ccco2)cc1Cl | -36.6 |
| CC(=C/c1ccco1)/C=N/NC(=O)CSc1nnc(SCc2ccc(C)cc2)s1 | -3.37 |
| CCCC1=Nc2cc(C(=O)NCCN3CCCC3)ccc2Sc2ccccc21 | -21.2 |
| O=S(=O)(NC(=NC1CCCCC1)c1ccccc1)c1ccccc1 | -14.7 |
| CCN1CCN(c2cc(C)c3cc(NC(=O)c4ccncc4)ccc3n2)CC1 | -21.4 |
| O=C1C=C(c2ccccc2)C[C@H](c2cccs2)[C@H]1n1cnc([N+](=O)[O-])c1 | -18.8 |
| COc1nnc(-c2ccc(C)c(S(N)(=O)=O)c2)c2ccccc12 | 4.8 |
| COCCNC(=O)CSc1nc2ccccc2c(=O)n1CC1CCCO1 (stereo not shown) | -11.9 |
| O=C(COc1ccc(Cl)cc1)NCC(=O)N1CCC2(CC1)NCCc1[nH]cnc12 | 7.16 |
| Cl.O=C(COc1ccc(Cl)cc1)N(c1ccccc1Cl)C1CN2CCC1CC2 (stereo not shown) | -50.5 |
| CCCCn1c(SCC(=O)NC2CCCC2)nnc1-c1ccco1 | -54.8 |
| NC(=O)Cn1cnc(-c2ccccc2)c1 | 9.58 |
| O=C(CSc1nc(=O)n2ccccc2n1)NCCc1ccccc1 | -1.36 |
| O=C(COC(=O)C1CC(=O)N(c2nc(-c3ccccc3)cs2)C1)c1ccccc1 (stereo not shown) | 26.9 |
| O=C(CN1C(=O)NC2(CCCCCCC2)C1=O)Nc1ccc(Br)cc1 | 5.19 |
| Cc1ccc(Nc2cc(C)nc3ccc(C)cc23)cc1 | -37.9 |
